Measured values: paper PMC5540273 (PLoS ONE, 2017)

Each molecule was assayed on ZAK. Details: concentration: 1 μM, replicates: in singlicate; n = 1.
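Also: KINOMEscan kinase panel screen.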

| Compound | %Inh [%] |
| --- | --- |
| Fc1cccc(COc2nnc(-c3ccc4c(c3)CCO4)o2)c1 | 0 |
| COc1ccc(CNC(=O)NC2CCN(c3ccnc(Nc4cc(OC)c(OC)c(OC)c4)n3)C2)cc1 (centres unmarked) [GSK1379748] | 5 |
| O=C(Nc1n[nH]c2nc(-c3nccs3)c(Br)cc12)C1CCCC1 [SB-742609] | 9 |
| Cc1csc(-c2nc(Nc3ccncc3)c3ccccc3n2)n1 [GW869640] | 17 |
| O=C(Nc1n[nH]c2nc(-c3nccs3)c(Br)cc12)C1CC1 [SB-742251] | 7 |

What follows are molecules tested on ZAP70. Details: concentration: 1 μM, replicates: in singlicate; n = 1.

| Compound | %Inh [%] |
| --- | --- |
| Nc1ncnc2[nH]c(-c3ccccc3)nc12 [AH5015] | 0 |
| Cc1cc(-c2ccc3c(c2)CC[C@@H](N[C@@H](C)c2ccccc2)C3)cnc1N.Cl [GW412617] | 0 |
| Cc1ccc(-c2cc(-c3c[nH]nc3-c3ccccn3)ccn2)cc1 [GW684088] | 10 |
| O=C(Nc1n[nH]c2cc(-c3cccc(F)c3F)ccc12)C1CC1 [SB-733894] | 60 |
| O=C(Nc1ccc2c(c1)OCO2)NC1CCN(c2ccnc(Nc3ccc(F)cc3)n2)C1 (centres unmarked) [GSK1379724] | 0 |
| O=c1cc(N2CCOCC2)nc2n(Cc3cccc(Cl)c3Cl)ccn12 [GSK2286295] | 0 |
| COc1cccc(NC(=O)NC2CCN(c3ccnc(Nc4ccc(F)cc4)n3)C2)c1 (centres unmarked) [GSK1379721] | 0 |
| CN(C)CCN(C)C(=O)c1cc(-c2ccncc2)c(-c2ccc(Cl)c(O)c2)o1.Cl.Cl [SB-710397] | 35 |
| CC(C)(C)c1ccc(C(=O)Nc2cn3cc(Cl)ccc3n2)cc1 | 4 |
